Drawing on PubChem BioAssay (NCATS), this text covers Potency and outcome for eleven compounds.

Inconclusive results are not listed. A number with no mark means an inactive call. Calls of active or inactive are those of the source. Calls follow the shape of the dose curve; as a rule, active = well fitted curve in the direction sought with a large enough effect; inconclusive = small, poorly fitted or top-dose-only effect, or another doubt; inactive = no such curve, though single readings can be large; an effect the other way counts as inactive or inconclusive. Peptide text beside a SMILES is read from it. * marks the point of attachment. Hexanoyl = CCCCCC(=O)*

Experiment [1] has as its system Zika virus NS2B-NS3 protease (linked construct). The experiment in a line: Primary screen NINDS Rhodamine qHTS for Zika virus inhibitors (AID 1347160). Also: nearly all actives have a fitted effect of over 55% in size. Also: potency is read from the fitted curve at half-maximal effect. Summed up:
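Kinetic fluorescence (Ex 480 nm, Em 540 nm) over 15 min with 1.5 microM Rhodamine110 peptide and 25 nM linked protease.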
(In general: Quantitative high-throughput screening tests each substance at several concentrations.)

Experiment [2] in a line: UWB1.289 Cancer Cell Toxicity qHTS against the NCATS CANVASS Library (AID 1347347). Also: nearly all actives have a fitted effect of over 60% in size. Also: potency is read from the fitted curve at half-maximal effect. An outline of the steps: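 Viability was assessed by adding CellTiter-Glo reagent to treated cultures and reading luminescence after 15min at room temperature. Treatment lasted 72 h at 37 degrees C/5% CO2, using an 11-point series on 1000 cells/well.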
The nature of experiment [3]: KB-8-5-11 Cancer Cell Toxicity qHTS against the NCATS CANVASS Library (AID 1347364). Also: nearly all actives have a fitted effect of over 75% in size. Also: potency is read from the fitted curve at half-maximal effect. Summed up:
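KB-8-5-11 cells, 500/well in DMEM + 10% FBS, given compounds in an 11-point series. Incubated 72 h at 37 °C. Viability by CellTiter-Glo luminescence. Confirmation also run with 1 uM tariquidar.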

Experiment [4] can be described thus: qHTS for Hypoxia signaling pathway (HIF-1) antagonists against the NCATS CANVASS Library (AID 1347374). Also: nearly all actives have a fitted effect of over 60% in size. Also: potency is read from the fitted curve at half-maximal effect. An outline of the steps:
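HRE-bla ME-180 cells in medium with 0.5% dialyzed FBS received compounds (11-point series) plus CoCl2 (60 uM addition stock) for 17 hrs at 37C. Beta-lactamase activity read with CCF4 (405 nm ex, 460/530 nm em); CellTiter-Glo viability measured in same wells.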

A short description of experiment [5]: qHTS for Antimalaria activity screened against the NCATS CANVASS Library (AID 1347380). Also: nearly all actives have a fitted effect of over 40% in size. Also: potency is read from the fitted curve at half-maximal effect. An outline of the steps: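 Red blood cells infected with P. falciparum Dd2 (2.5% hematocrit final, 0.3% parasitemia) were exposed to compounds in an 11-point qHTS series for 72 hr at 37C under 5% O2 and 5% CO2. Lysis buffer with SYBR Green was then added for 18 hr, and fluorescence was read at 485/535 nm.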

A short description of experiment [6]: qHTS for inhibitors of Wild type Zika virus screened against the NCATS CANVASS Library (AID 1347396).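 Also: ATP luminescence of surviving cells so rescue from viral cell killing; series mostly up to about 46 µM.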 An outline of the steps:
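Protection against wild-type Zika cytopathic effect is measured in African green monkey Vero 766 cells exposed to an 11-point compound series. Surviving cells are quantified by CellTiter Glo luminescence after 72 h.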

Experiment [7] can be described thus: HEK-293 Cancer Cell Toxicity qHTS against the NCATS CANVASS Library (AID 1347355). Also: nearly all actives have a fitted effect of over 65% in size. Also: potency is read from the fitted curve at half-maximal effect. As to outcome: series mostly up to about 46 µM. Summed up:
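Cells at 1000/well were given compound 4 h after plating in an 11-point series. Viability was read by CellTiter-Glo luminescence after 72 h at 37 degrees C.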

A short description of experiment [8]: qHTS for Inflammasome Signaling Inhibitors: IL-1-beta AlphaLISA screen against the NCATS CANVASS Library (AID 1347379).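 Also: human THP-1 cells primed with LPS then triggered with ATP.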 An outline of the steps: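 THP-1 cells pretreated 1 hr with compound (up to 57.5 uM final), then stimulated with LPS (250 ng/mL final) and ATP (1.25 mM final). Secreted IL-1B measured by AlphaLISA after 16 hr; glyburide as positive control.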

Experiment [9] in a line: Secretion counterscreen for inhibitors of the SERCaMP assay screened against the NCATS CANVASS Library (AID 1347390).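 Also: light from luciferase secreted into medium read as a measure of general secretion; series mostly up to about 77 µM.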 Summed up:
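SH-SY5Y cells expressing constitutively secreted GLuc, 1000 cells/well, attached 4 h at 37C, then exposed to compounds (0.001 - 77 uM, 11-pnt series) for 20 h. Coelenterazine added; luminescence read to flag secretory-pathway interferers.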
Background: A counterscreen serves to expose hits that act by an unwanted route or on another target.

The nature of experiment [10]: qHTS to identify inhibitors of the type 1 interferon - major histocompatibility complex class I in skeletal muscle: primary screen against the NCATS Mechanism Interrogation Plate v5.0 (MIPE) Libary (AID 1347411). Also: nearly all actives have a fitted effect of over 65% in size. An outline of the steps:
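Immortalized human myoblasts (C25cl48) with HiBit knocked into endogenous HLA-B*08:01 were stimulated with 4 ng/ml IFN-beta and given compounds in 11-point 1:3 titration from 46 uM. After 24 h at 37 C, lytic HiBiT luminescence was read.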

Experiment [11] concerns the target Glutathione peroxidase 1 (Homo sapiens) (UniProt P07203). The experiment in a line: Primary qHTS Assay for Inhibitors of Recombinant Selenoprotein Glutathione Peroxidase 1 (GPX1) (AID 1845191). Also: nearly all actives have a fitted effect of over 65% in size. Summed up:
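10 nM GPX1 + cpd, 30 min RT; start w/ 1 mM GSH, 0.5 mM cumene hydroperoxide, 0.5 mM NADPH, 100 nM GR, 0.01% BSA; buffer 50 mM Tris-HCl pH 7.5, 2 mM EDTA, 150 mM NaCl; Fl 340/450, 0 & 15 min.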

The target in experiment [12] is Phospholipid hydroperoxide glutathione peroxidase GPX4 (Homo sapiens) (UniProt P36969). The experiment in a line: Primary qHTS Assay for Inhibitors of Recombinant Selenoprotein Glutathione Peroxidase 4 (GPX4) (AID 1845192). Also: series mostly up to about 50 µM; nearly all actives have a fitted effect of over 65% in size. To be noted: outcome: dose series up to 50 µM unless noted. An outline of the steps: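 NADPH consumption, followed by fluorescence at 340/450 nm between 0 and 15 min, reports GPX4 activity via coupled glutathione reductase (100 nM). Enzyme 200 nM was pre-exposed to compound 30 min; 0.5 mM cumene hydroperoxide and 1 mM GSH served as substrates.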

Experiment [13] can be described thus: qHTS for activators of Nrf2/ARE signaling pathway screened against the NCATS CANVASS Library (AID 1347391). Also: nearly all actives have a fitted effect of over 60% in size. Summed up:
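ARE-bla HepG2 beta-lactamase reporter cells exposed to compounds for 16 h at 37C; CCF4 substrate 2 h, fluorescence at ex 405 nm, em 460/530 nm. Viability by CellTiter-Glo luminescence.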

Chain of Glutathione peroxidase 1 (Homo sapiens) (P07203 whole entry, looked up): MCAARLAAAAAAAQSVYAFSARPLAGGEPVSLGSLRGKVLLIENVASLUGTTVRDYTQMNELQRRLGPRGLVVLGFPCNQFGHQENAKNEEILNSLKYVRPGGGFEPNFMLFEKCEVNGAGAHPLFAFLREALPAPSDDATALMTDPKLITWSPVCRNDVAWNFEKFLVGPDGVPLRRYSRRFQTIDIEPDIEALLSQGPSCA
Chain of Phospholipid hydroperoxide glutathione peroxidase GPX4 (Homo sapiens) (P36969 whole entry, looked up): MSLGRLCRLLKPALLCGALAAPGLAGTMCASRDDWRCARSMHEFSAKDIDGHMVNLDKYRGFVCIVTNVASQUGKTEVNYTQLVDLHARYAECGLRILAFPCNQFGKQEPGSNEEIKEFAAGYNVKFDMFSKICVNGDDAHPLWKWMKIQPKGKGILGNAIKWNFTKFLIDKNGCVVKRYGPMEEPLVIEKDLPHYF

Turning to `CCCc1c2c([nH]c(=O)c1C)C(=O)c1[nH]c(=O)c(C)c(CCC)c1C2=O`, the Potency in experiment [1] is 34.9 µM (active); in [2] it was 7.47 µM (active); in experiment [4] it was 9.41 µM (active); in experiment [5], 11.8 µM (active). Moreover, in experiment [3], the Potency result is “inactive”. Also, the compound was called inactive in experiment [6].

As for `COc1ccc([C@@H]2c3cc4c(cc3C(=O)C(C)C2C)OCO4)cc1OC` (stereo partly drawn), the Potency result in experiment [2], in [7], in experiment [4] and in [8] was “inactive” each time.

For the compound `CCCCCC(=O)N[C@@H](CC(C)C)C(=O)N[C@H](C=O)CCC(=O)O` (Hexanoyl-Leu-Glu-aldehyde), the Potency result in [2], in [7], in experiment [3], in experiment [4] and in experiment [9] was “inactive” each time. Further, in [6], the result was inactive.

With `CN(C)c1cc(NC(=O)CNC(C)(C)C)c(O)c2c1C[C@H]1C[C@H]3[C@H](N(C)C)C(=O)C(C(N)=O)=C(O)[C@]3(O)C(=O)C1=C2O`, the Potency entry in experiment [10], in [11] and in experiment [12] was “inactive” throughout.

Regarding `C[C@@H]1CC[C@]2(C(=O)O)CC[C@]3(C)C(=C2[C@H]1C)CC[C@@H]1[C@@]2(C)CC[C@H](O)C(C)(C)[C@@H]2CC[C@]13C`, in [1], the Potency is 34.9 µM (active). Moreover, the Potency result in [3] and in experiment [13] was “inactive” each time.

As for `C=C[C@@]1(C)CC[C@@H]([C@H](C)C(C)=O)O1`, the Potency entry in experiment [2], in [7], in [3] and in [4] was “inactive” in each case. In addition, the outcome in experiment [6] was inactive.

On to `CC[C@H](O)CCCCC[C@@H]1NC(=O)[C@H]2CCCCN2C(=O)[C@H]([C@H](C)CC)NC(=O)[C@H](Cc2cn(OC)c3ccccc23)NC1=O`, for which the values for the Potency in [1] and in experiment [5] were 15.6 µM (active) and 1.49 µM (active), respectively. Also, in experiment [8], the Potency entry was “inactive”.

As to `CC[C@@H]1C[C@@]2(CC)OC(=O)[C@@]3(CC)[C@H](CC)[C@@H]1[C@@H]23`, the Potency result in experiment [2], in [7] and in experiment [4] was “inactive” throughout. Moreover, the compound was classed as inactive in [6].

`Cc1cc(C)c(O)c(C(=O)CC2CC(=O)NC(=O)C2)c1`: the Potency entry in [1] and in experiment [8] was “inactive” in each case. In addition, the Potency in experiment [7] was 3.72 µM (active); in experiment [3], 7.43 µM (active); in experiment [5] it was 2.98 µM (active).

With `C/C1=C/[C@@H](C)[C@H](O)[C@@H](O)/C=C/CC/C=C/C(=O)O[C@@H]1[C@H](C)C(=O)/C=C/CC1CC(=O)NC(=O)C1`, the Potency entry in [1] and in [5] was “inactive” throughout. Also, the Potency in experiment [4] was 16.7 µM (active). Further, the compound was classed as inactive in [6].

On to `Cc1cc(O)cc2c1C(=O)c1c(O)cc(O)cc1C2=O`, for which the Potency result in experiment [2], in experiment [7], in experiment [4] and in [8] was “inactive” each time. Also, in [6], the outcome was inactive.
